Bioassay records deposited in PubChem by The Scripps Research Institute Molecular Screening Center.
An excerpt weighted towards active compounds, which were near 3.5% of everything screened.
GPR151 activ: activators of human GPR151, primary screen, cell-based, PathHunter beta-arrestin, luminescence; activation, % at 11.2 µM; 1% of 650,000 active; AID 1508602, 2020; PathHunter beta-arrestin GPR151 cells; G-protein coupled receptor 151 (Homo sapiens), Q8TDV0; in the data active = activation above about 4.9%
Target sequence (Q8TDV0 whole entry, looked up): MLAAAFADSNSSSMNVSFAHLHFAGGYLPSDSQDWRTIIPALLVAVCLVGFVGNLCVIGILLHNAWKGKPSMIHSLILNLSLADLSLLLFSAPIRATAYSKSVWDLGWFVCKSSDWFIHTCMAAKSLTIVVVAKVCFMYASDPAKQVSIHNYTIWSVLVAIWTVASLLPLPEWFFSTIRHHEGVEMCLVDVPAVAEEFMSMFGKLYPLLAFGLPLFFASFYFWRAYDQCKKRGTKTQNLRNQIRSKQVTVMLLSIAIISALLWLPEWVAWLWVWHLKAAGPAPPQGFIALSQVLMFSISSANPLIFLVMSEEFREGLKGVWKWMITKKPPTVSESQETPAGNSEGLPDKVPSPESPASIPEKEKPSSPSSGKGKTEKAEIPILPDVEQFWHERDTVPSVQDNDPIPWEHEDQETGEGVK
MITF primary: MITF inhibitors, primary screen, biochemical, AlphaScreen, human; 0.91% of 650,000 active; inhibition, % at 2.6 µM; AlphaScreen MITF homodimerization, bead proximity signal; AID 1259374, 2018; in the data active = inhibition above about 50%
FBW7 activator: FBW7 E3 ligase activators, primary screen, biochemical, AlphaScreen, human | AlphaScreen FBW7–phospho-cyclin E peptide binding, activator screen | F-box/WD repeat-containing protein 7 (Homo sapiens), Q969H0 | normalized activity (activation), % at 26.1 µM | 0.13% of 650,000 active; in the data active = normalized activity above about 1.9%;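 also: purified mutant Fbw7 with reduced substrate affinity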
TEAD-YAP block: TEAD-YAP interaction inhibition, primary screen, TEAD-YAP interaction inhibitor project, luminescence, HEK-TIYL cells. inhibition, % at 9.12 µM. 1.4% of 640,000 active. AID 1259422, 2018. TEAD-Gal4/YAP UAS-luciferase luminescence; in the data active = inhibition above about 32%
MITF confirm: MITF inhibitors, retest of hits, confirmation, biochemical, AlphaScreen, triplicate; inhibition, % at 2.6 µM; AlphaScreen MITF homodimerization, biotin/His-MITF beads; 16% of 4,700 active; shares compounds with MITF primary;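 active = inhibition above a cutoff derived from the DMSO control wells, cut at about 28% in these data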;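 also: inhibitors lower the bead chemiluminescence by keeping MITF from dimerizing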
AlphaScreen DR: AlphaScreen optical interference compounds, dose response, counter-screen, biochemical, HTS; shares compounds with MITF primary; AlphaScreen optical interference counterscreen, cell-free; IC50, µM; 6% of 480 active; call rule not given here
AlphaScreen intf2: AlphaScreen optical interference compounds, counter-screen for MITF inhibitor project, biochemical, triplicate. shares compounds with MITF primary. LysRS AlphaScreen counterscreen, signal interference. inhibition, % at 2.6 µM. 7.6% of 4,700 active. AID 1259376, 2018;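 active = inhibition above a cutoff derived from the DMSO control wells, cut at about 30% in these data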
Numbers stand for hits.

Screening COc1ccc(/C=C/C(=O)Nc2ccc(Cl)cc2C)cc1OC returned GPR151 activ inactive, MITF primary inactive, FBW7 activator inactive and TEAD-YAP block inactive.
Screening Cc1ccc(CN2CCN(C(=O)c3ccncc3)CC2)cc1 returned GPR151 activ inactive, MITF primary 65, FBW7 activator inactive, TEAD-YAP block inactive, MITF confirm inactive and AlphaScreen intf2 inactive.
`COc1ccc(CN2CCN(Cc3ccco3)CC2)c(OC)c1OC` gave GPR151 activ inactive, MITF primary 55, FBW7 activator inactive, TEAD-YAP block inactive, MITF confirm inactive and AlphaScreen intf2 inactive.
For CC1CN(S(=O)(=O)c2ccc(C(=O)Nc3nc(-c4cccc([N+](=O)[O-])c4)cs3)cc2)CC(C)O1 (stereo not given) the results were GPR151 activ inactive, MITF primary inactive, FBW7 activator inactive and TEAD-YAP block inactive.
For COc1cc(CN2CCC(C(=O)N3CCCC(C)C3)CC2)cc(Br)c1O (stereo not given) the results were GPR151 activ inactive, MITF primary 52, FBW7 activator inactive, TEAD-YAP block inactive, MITF confirm inactive and AlphaScreen intf2 inactive.
CC1=C(C(=O)OCCc2ccccc2)C(c2ccccc2F)C2=C(CC(c3cccs3)CC2=O)N1 (stereo not given) was read as GPR151 activ inactive, MITF primary inactive, FBW7 activator inactive and TEAD-YAP block inactive.
Cc1ccc(Oc2ccc(OCC(=O)NCC3CCCO3)cc2)cc1 (stereo not given) was read as GPR151 activ inactive, MITF primary 75, FBW7 activator inactive, TEAD-YAP block inactive, MITF confirm inactive and AlphaScreen intf2 inactive.
Screening O=C(O)c1c[nH]c2c(ccc3cccnc32)c1=O returned GPR151 activ inactive, MITF primary 121, MITF confirm 98 and AlphaScreen intf2 101.
COc1ccc(-c2cc(NC(=NCc3ccco3)SC)n[nH]2)c(OC)c1 was read as GPR151 activ inactive, MITF primary inactive, FBW7 activator inactive and TEAD-YAP block inactive.
Screening COc1cc(CN2CCN(Cc3c[nH]c4ccccc34)CC2)cc(OC)c1OC returned GPR151 activ inactive, MITF primary 55.7, FBW7 activator inactive, TEAD-YAP block inactive, MITF confirm inactive and AlphaScreen intf2 inactive.
For O=c1nc(SCc2ccc(Cl)cc2Cl)c2c(n1CCCO)CCC2 the results were GPR151 activ inactive, MITF primary inactive, FBW7 activator inactive and TEAD-YAP block inactive.
`CNC(=S)NNC(=O)C(=O)NNC(=S)NC` gave GPR151 activ inactive, MITF primary 79.1, FBW7 activator inactive, TEAD-YAP block inactive, MITF confirm inactive and AlphaScreen intf2 74.1.
For CC(C)C(=O)N1CCN(c2ccc(NC(=O)COc3ccc(Cl)cc3)cc2)CC1 the results were GPR151 activ inactive, MITF primary inactive, FBW7 activator inactive and TEAD-YAP block inactive.
`O=C(c1cccc(Cl)c1)N1CCN(C2CCC(c3ccccc3)CC2)CC1` (stereo not given) gave GPR151 activ inactive, MITF primary inactive, FBW7 activator inactive and TEAD-YAP block inactive.
For CCOc1cc(C(=S)N2CCCCC2)ccc1OC(=O)c1ccccc1Cl the results were GPR151 activ inactive, MITF primary inactive, FBW7 activator inactive and TEAD-YAP block inactive.
`O=C(c1ccc2ccccc2c1)N1CCN(c2ccccn2)CC1` gave GPR151 activ inactive, MITF primary inactive, FBW7 activator inactive and TEAD-YAP block inactive.
For COc1ccc(C(=O)N2CCN(Cc3ccccc3[N+](=O)[O-])CC2)cc1 the results were GPR151 activ inactive, MITF primary 54, FBW7 activator inactive, TEAD-YAP block inactive, MITF confirm inactive and AlphaScreen intf2 inactive.
Cc1cc(/C=C2\C(=O)N(C)c3ccccc32)c(C)n1C was read as GPR151 activ inactive, MITF primary inactive, FBW7 activator inactive and TEAD-YAP block inactive.
Screening Clc1ccc(/C=C/c2nc(-c3ccccc3)c3ccccn23)cc1 returned GPR151 activ inactive, MITF primary inactive, FBW7 activator inactive and TEAD-YAP block inactive.
CCCCSc1nc2sc3c(c2c(=O)n1-c1ccc(OC)cc1)CCc1ccccc1-3 was read as GPR151 activ inactive, MITF primary inactive, FBW7 activator inactive and TEAD-YAP block inactive.
`CCN(CC)C(=O)C1CCCN(Cc2sccc2C)C1` (stereo not given) gave GPR151 activ inactive, MITF primary 51, FBW7 activator inactive, TEAD-YAP block inactive, MITF confirm inactive and AlphaScreen intf2 inactive.
`COc1cc(Cl)c(C)cc1NC(=S)N(Cc1ccccc1)Cc1cccnc1` gave GPR151 activ inactive, MITF primary inactive, FBW7 activator inactive and TEAD-YAP block inactive.
CCOc1ccc(NCC(=O)Nc2ccc(F)cc2)cc1 was read as GPR151 activ inactive, MITF primary 68.1, FBW7 activator inactive, TEAD-YAP block inactive, MITF confirm inactive and AlphaScreen intf2 inactive.
Screening CCOc1ccc2nc(N3CCC(C(=O)NC(CC)c4ccncc4)CC3)nc(C)c2c1 (stereo not given) returned GPR151 activ inactive, MITF primary inactive, FBW7 activator inactive and TEAD-YAP block inactive.
`COC(C)(C)CNC(=O)C1CCN(C2CCN(Cc3cccc(C)n3)CC2)CC1` gave GPR151 activ inactive, MITF primary 81, FBW7 activator inactive, TEAD-YAP block inactive, MITF confirm 73, AlphaScreen DR inactive and AlphaScreen intf2 inactive.
For CC(=O)N1CCc2c(sc(NC(=O)CSc3ccccc3)c2C(N)=O)C1 the results were GPR151 activ inactive, MITF primary inactive, FBW7 activator inactive and TEAD-YAP block inactive.
`COc1cccc(CN2CCN(Cc3cccc(Br)c3)CC2)c1OC` gave GPR151 activ inactive, MITF primary 69.6, FBW7 activator inactive, TEAD-YAP block inactive, MITF confirm inactive and AlphaScreen intf2 inactive.
Screening CCOc1ccc(N2CCN(CC(=O)Nc3ccc(SC)cc3)C2=O)cc1 returned GPR151 activ inactive, MITF primary 61.4, FBW7 activator inactive, TEAD-YAP block inactive, MITF confirm inactive and AlphaScreen intf2 inactive.
Screening Cc1ccc(O)c(NC(=S)NC(=O)/C=C/c2ccco2)c1 returned GPR151 activ inactive, MITF primary 62.0, FBW7 activator inactive, TEAD-YAP block inactive, MITF confirm 29.6, AlphaScreen DR inactive and AlphaScreen intf2 inactive.
O=C(Nc1sc2c(c1C(=O)O)CCC2)c1ccc(Br)cc1 was read as GPR151 activ inactive, MITF primary inactive, FBW7 activator inactive and TEAD-YAP block inactive.
`CC1=NN(c2cccc(F)c2)C(=O)C1` gave GPR151 activ inactive, MITF primary inactive, FBW7 activator inactive and TEAD-YAP block inactive.
